Compound activity as filed in PubChem.
Tb PFK inh = inhibitors of T. brucei phosphofructokinase; Potency, µM (doses to about 57.5 µM), actives largely listed as inhibitors; AID 485367; 0.17% of 330,000 active; T. brucei PFK, ADP-Glo luminescence; O15648; also: nearly all actives have a fitted effect of over 60% in size
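Activity is normalized to no-enzyme wells (full inhibition) and 1.25 nM enzyme wells (no inhibition). Reaction: 0.5 mM F6P, 0.1 mM ATP, 45 min RT, ADP-Glo luminescence; concentration-response curves fitted and classed by quality.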
PGK inhibitor = T. brucei PGK inhibition. P07378. PGK/GAPDH coupled, Kinase-Glo luminescence, 60 min. 0.043% of 380,000 active. Potency, µM (series often up to 57.5 µM), usual class: inhibitors. AID 602233; also: nearly all actives have a fitted effect of over 60% in size
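Luminescent ATP detection (Kinase-Glo Plus) follows a 60-minute room-temperature incubation, with wells lacking PGK as controls. Buffer: 100 mM TEA (pH 7.6), 5 mM MgCl2, 0.01% Tween-20. Coupling enzyme GAPDH (100 nM final) supplies unstable 1,3-BPG in-well.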
GLS inh = inhibitors of human glutaminase (GLS). 0.21% of 410,000 active. GLS enzymatic activity, qHTS titration. Potency, µM (series often up to 45.5 µM), usual class: inhibitors. AID 624170
Target sequence (O94925 whole entry, looked up): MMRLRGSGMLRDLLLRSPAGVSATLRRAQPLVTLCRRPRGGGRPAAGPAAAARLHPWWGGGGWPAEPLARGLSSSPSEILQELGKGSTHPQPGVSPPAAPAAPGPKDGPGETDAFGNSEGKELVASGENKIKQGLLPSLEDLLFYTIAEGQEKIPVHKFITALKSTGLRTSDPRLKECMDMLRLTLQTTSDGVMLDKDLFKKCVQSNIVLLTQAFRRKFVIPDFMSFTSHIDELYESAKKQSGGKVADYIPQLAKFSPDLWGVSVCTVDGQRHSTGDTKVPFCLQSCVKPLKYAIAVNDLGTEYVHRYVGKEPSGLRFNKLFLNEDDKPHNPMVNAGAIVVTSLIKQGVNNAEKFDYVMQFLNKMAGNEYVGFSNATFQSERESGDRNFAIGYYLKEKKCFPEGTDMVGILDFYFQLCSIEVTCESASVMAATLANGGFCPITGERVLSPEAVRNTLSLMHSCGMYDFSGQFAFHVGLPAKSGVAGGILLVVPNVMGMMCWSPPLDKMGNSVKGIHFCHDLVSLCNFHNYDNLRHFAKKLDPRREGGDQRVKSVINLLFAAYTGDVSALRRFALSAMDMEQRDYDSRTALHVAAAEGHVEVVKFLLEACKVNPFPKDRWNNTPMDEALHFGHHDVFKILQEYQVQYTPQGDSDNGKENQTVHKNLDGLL
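Read-out is an Amplex red fluorescence increase coupled through glutamate oxidase and HRP, measured before and after 30 min room-temperature incubation. hKGA is in 45 mM KH2PO4 (pH 8.2) with 0.02% Tween-20; glutamine added as 1mM solution.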
KAT2A inh = blocks human GCN5L2 histone acetyltransferase; GCN5L2 HAT assay, ThioGlo1 CoA-SH fluorescence; Potency, µM (series often up to 58.9 µM), most hits filed as inhibitors; 0.21% of 390,000 active; AID 504327
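Fluorescence readout, Ex340nm/Em540nm: ThioGlo1 (50uM final) reacts with free CoA thiol released as 20nM GCN5L2 acetylates H3(1-25) peptide (75uM) using acetyl-CoA (70uM). Compound and enzyme sat 15 min beforehand; 20 min room-temperature reaction.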
USP2a block = inhibitors of human ubiquitin-specific protease USP2a. O75604. USP2 core, Ub-CHOP2 coupled fluorogenic reporter, 485/531. Potency, µM (top dose mostly 38.3 µM), most hits filed as inhibitors. 0.01% of 330,000 active
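Cell-free coupled assay: 10nM USP2 core preincubated 30min RT with compound in Tris-HCl pH 8.0/CaCl2/CHAPS buffer, then 25nM Ub-CHOP2 and 25nM reporter substrate; fluorescence (Ex 485/Em 531) read after 60min RT, normalized to NEM inhibition, concentration-response curves fitted.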
Hits are given with their value; ! = not active in a repeat. Only some compounds are listed: those with a hit (about 0.52% of all), similar ones and a draw of the others. Calls follow the shape of the dose curve; as a rule, active = well fitted curve in the direction sought with a large enough effect; inconclusive = small, poorly fitted or top-dose-only effect, or another doubt; inactive = no such curve, though single readings can be large; an effect the other way counts as inactive or inconclusive.

How did O=C(CS)Nc1ccccc1 do in these assays?
GLS inh: inactive

Results for O=c1c(-c2ccccc2)coc2cc(O)cc(O)c12 ?
KAT2A inh: 28µM

What do the screens show for `Cc1cccc(C)c1NC(=O)CN1C(=O)S/C(=C\c2cccn2-c2cccc(C(=O)O)c2)C1=O`?
Tb PFK inh: inactive; PGK inhibitor: inactive; GLS inh: inactive; KAT2A inh: inactive; USP2a block: inactive

What do the screens show for `COc1ccccc1C(=O)Nc1nc2ccccc2[nH]1`?
Tb PFK inh: inconclusive; PGK inhibitor: 7.9µM; GLS inh: inactive; KAT2A inh: inactive; USP2a block: inactive

Results for O=C(O)c1ccc(-c2ccc(/C=C3\NC(=O)N(Cc4ccc(Cl)cc4)C3=O)o2)cc1Cl ?
Tb PFK inh: inactive; PGK inhibitor: 25µM; GLS inh: inactive; KAT2A inh: inactive; USP2a block: inactive

What do the screens show for `O=C(CN1C(=O)/C(=C/c2ccco2)SC1=S)Nc1ccc(O)c(C(=O)O)c1`?
Tb PFK inh: inactive; PGK inhibitor: inconclusive; GLS inh: inactive; KAT2A inh: inactive; USP2a block: inactive

How did CC1=CC2=NC(=O)/C(=C\c3cc(C)n(-c4ccccc4F)c3C)C(=N)N2O1 do in these assays?
Tb PFK inh: inactive; PGK inhibitor: inactive; GLS inh: inactive; KAT2A inh: inactive; USP2a block: inactive

How did Cc1ccc2nc(/C(C#N)=C\c3ccc(Oc4ccc(C(F)(F)F)cc4[N+](=O)[O-])cc3)[nH]c2c1 do in these assays?
Tb PFK inh: inactive; PGK inhibitor: inactive; GLS inh: inactive; KAT2A inh: inactive; USP2a block: inactive

How did CC(CSC(=O)c1ccccc1)C(=O)N1CC(Sc2ccccc2)CC1C(=O)O (stereo not drawn) do in these assays?
GLS inh: inactive

Results for Cc1cc(-c2ccccc2)nc2c(Br)c(C(=O)O)nn12 ?
PGK inhibitor: inactive; GLS inh: 15.8µM

How did CCC1CN(C(=O)N2CCC(C(=O)NCCc3ccc(OC)cc3OC)CC2)c2cc(C)ccc2O1 (stereo not drawn) do in these assays?
PGK inhibitor: inactive; GLS inh: inactive; KAT2A inh: inactive

Results for O=C(/C=C/c1ccc(O)cc1)OC[C@H]1O[C@@H](Oc2c(-c3ccc(O)cc3)oc3cc(O)cc(O)c3c2=O)[C@H](O)[C@@H](O)[C@@H]1O ?
KAT2A inh: inactive

What do the screens show for `Cc1cc2ccccn2c1C(=O)c1ccc(N/N=C/c2ccc(C(=O)O)cc2)c([N+](=O)[O-])c1`?
Tb PFK inh: inactive; PGK inhibitor: inconclusive; GLS inh: 10µM; KAT2A inh: inactive; USP2a block: inactive

How did COc1ccc(/C=C/C(=O)Nc2cccc(S(=O)(=O)NC3=NCCCCC3)c2)c(OC)c1 do in these assays?
Tb PFK inh: inactive; PGK inhibitor: inactive; GLS inh: inactive; KAT2A inh: inactive; USP2a block: inactive

How did COc1cc(C2(c3ccc(O)c(OC)c3)C(=O)Nc3c(C)cc(Br)cc32)ccc1O do in these assays?
PGK inhibitor: inactive; GLS inh: 2.5µM

How did Cc1cc(C)cc(-n2ccnc2SCC(=O)Nc2ccc3c(c2)OCO3)c1 do in these assays?
PGK inhibitor: inactive; GLS inh: inactive; KAT2A inh: inactive

What do the screens show for `O=C(CN1C(=O)c2ccccc2Sc2ncccc21)Nc1cccc(C(F)(F)F)c1`?
PGK inhibitor: inactive; GLS inh: inactive; KAT2A inh: inactive

How did CC(C(=O)Nc1ccc(C(=O)O)c(O)c1)N1C(=O)/C(=C\c2ccco2)SC1=S (stereo not drawn) do in these assays?
Tb PFK inh: inconclusive; PGK inhibitor: inconclusive; GLS inh: 18µM; KAT2A inh: inconclusive; USP2a block: inconclusive

Results for COc1ccccc1C(=O)NCCC(=O)Nc1nc2ccccc2[nH]1 ?
Tb PFK inh: inactive; PGK inhibitor: inactive; GLS inh: inactive; KAT2A inh: inactive; USP2a block: inactive

What do the screens show for `O=C(NCCCO)Nc1ccc2nc(-c3ccco3)c(-c3ccco3)nc2c1`?
Tb PFK inh: inconclusive; KAT2A inh: 15.8µM; USP2a block: inactive

Results for CCOc1ccc(N(CC)S(=O)(=O)N2CCCC(C(=O)NCc3ccccc3Cl)C2)cc1 (stereo not drawn) ?
PGK inhibitor: inactive; GLS inh: inactive; KAT2A inh: inactive

Results for COc1ccc(OC)c(C2CC(=O)N3CN(c4ccccc4F)CSC3=C2C#N)c1 (stereo not drawn) ?
Tb PFK inh: inactive; PGK inhibitor: inactive; GLS inh: inactive; KAT2A inh: 8.9µM; USP2a block: inactive

Results for O=C1CCCC2=C1C(c1ccco1)Nc1ccc3ccccc3c12 (stereo not drawn) ?
Tb PFK inh: inconclusive; PGK inhibitor: inconclusive; GLS inh: 11µM; KAT2A inh: inconclusive; USP2a block: inconclusive

How did O=C(Nc1ccccc1C(F)(F)F)c1noc2c1CCCCC2 do in these assays?
PGK inhibitor: inactive; GLS inh: inactive; KAT2A inh: inactive

Results for O=C(O)c1cc(-c2ccco2)nc2ccc(Br)cc12 ?
Tb PFK inh: inactive; PGK inhibitor: 28.2µM!; GLS inh: 7.94µM!; KAT2A inh: inconclusive; USP2a block: inactive

How did O=S(c1ccccc1)c1ccc2nnnn2n1 (stereo not drawn) do in these assays?
KAT2A inh: inactive

Results for Cc1ccc(C(=O)COC(=O)C2C3C=CC(C3)C2C(=O)OCC(=O)c2ccc(C)c(C)c2)cc1C (stereo not drawn) ?
Tb PFK inh: inactive; PGK inhibitor: inactive; GLS inh: inactive; KAT2A inh: 0.79µM; USP2a block: inactive

What do the screens show for `COc1ccc(C(=O)CC(=O)c2ccc(C(C)(C)C)cc2)cc1`?
PGK inhibitor: inactive; GLS inh: inconclusive; KAT2A inh: 32µM

What do the screens show for `O=c1c2cc([N+](=O)[O-])ccc2sn1-c1ccccc1`?
PGK inhibitor: inactive; GLS inh: 10µM

Results for O=c1c(-c2cc(F)cc(F)c2)nc2cnc(N3CCNCC3)nc2n1Cc1ccc(F)cc1 ?
KAT2A inh: inactive

How did C=CCN=c1scc(-c2ccco2)n1/N=C/c1ccc(O)c(O)c1O do in these assays?
Tb PFK inh: inactive; PGK inhibitor: inactive; GLS inh: 10µM; KAT2A inh: inactive; USP2a block: inactive

What do the screens show for `COc1cccc(CNc2ccc3[nH]c(=O)[nH]c3c2)c1OCc1ccccc1`?
Tb PFK inh: inactive; PGK inhibitor: inactive; GLS inh: 16µM; KAT2A inh: inactive; USP2a block: inactive

How did COc1ccc2ccccc2c1C1CC(=O)N2CN(C)CSC2=C1C#N (stereo not drawn) do in these assays?
Tb PFK inh: inactive; PGK inhibitor: inactive; GLS inh: inactive; KAT2A inh: 22µM; USP2a block: inactive

Results for CC(c1ccc(F)cc1)n1c(-c2ccc3ccccc3n2)n[nH]c1=S (stereo not drawn) ?
Tb PFK inh: inactive; PGK inhibitor: inactive; GLS inh: 12.6µM; KAT2A inh: inactive; USP2a block: inactive

What do the screens show for `COC(=O)c1c(-c2cccs2)csc1NC(=O)c1cc(OC)c(OC)c(OC)c1`?
PGK inhibitor: inactive; GLS inh: inactive; KAT2A inh: 25µM
